From the supplement of paper PMC6658780
Counter-ions that a name gives are not always drawn. ± gives the standard deviation of the averaged measurements.

System: Klebsiella pneumoniae KPC-119
Experiment: percent growth inhibition of drug alone vs DMSO control; higher = more growth inhibition
Settings: antibiotic (0.125x MIC): none (0.1% DMSO); 7 µM

Compound	percent growth inhibition of drug alone [%]
Oc1c(I)cc(Cl)c2cccnc12 [Clioquinol]	12.1 ± 5
Nc1nc(/C(=C/CC(=O)O)C(=O)N[C@@H]2C(=O)N3C(C(=O)O)=CCS[C@H]23)cs1 [Ceftibuten]	38.6 ± 4.3
COc1cc(C)nc(-n2nc(C)cc2OC)n1 [Epirizole]	-1.76 ± 0.66
CCn1cc(C(=O)O)c(=O)c2cc(F)c(N3CCNCC3)nc21 [Enoxacin]	1.76 ± 1.6
COC(=O)N/N=C/c1c[n+]([O-])c2ccccc2[n+]1[O-] [Carbadox]	1.29 ± 2
CC1COc2c(N3CCN(C)CC3)c(F)cc3c(=O)c(C(=O)O)cn1c23 (stereo not given) [Ofloxacin]	47.1 ± 5
C/C(=C\C(=O)OCCCCCCCCC(=O)O)C[C@@H]1OC[C@H](C[C@@H]2O[C@H]2[C@@H](C)[C@H](C)O)[C@@H](O)[C@H]1O [Mupirocin]	1.64 ± 1.8
C=CC1=C(C(=O)O)N2C(=O)[C@@H](NC(=O)/C(=N\OCC(=O)O)c3csc(N)n3)[C@H]2SC1 [Cefixime]	9.48 ± 2.4
NCC[C@H](O)C(=O)N[C@@H]1C[C@H](N)[C@@H](O[C@H]2O[C@H](CN)[C@@H](O)[C@H](O)[C@H]2O)[C@H](O)[C@H]1O[C@H]1O[C@H](CO)[C@@H](O)[C@H](N)[C@H]1O [Amikacin hydrate]	3.37 ± 0.38
CO/N=C(\C(=O)N[C@@H]1C(=O)N2C(C(=O)O)=C(C[N+]3(C)CCCC3)CS[C@H]12)c1csc(N)n1 [Cefepime hydrochloride]	3.95 ± 2.2
CC1CCc2cc(F)cc3c(=O)c(C(=O)O)cn1c23 (stereo not given) [Flumequine]	15.15 ± 0.074
C[C@@H]1CN(c2c(F)c(N)c3c(=O)c(C(=O)O)cn(C4CC4)c3c2F)C[C@H](C)N1 [Sparfloxacin]	33.5 ± 3.3
CCCCCCCCNC(C)C(O)c1ccc(SC(C)C)cc1 (stereo not given) [Suloctidil]	-1.6 ± 0.96
O=C1NCN(c2ccccc2)C12CCN(CCCC(c1ccc(F)cc1)c1ccc(F)cc1)CC2 [Fluspirilen]	-0.668 ± 2.3

Same assay, conditions: antibiotic (0.125x MIC): none (0.1% DMSO); 20 µM

Compound	percent growth inhibition of drug alone [%]
Oc1c(I)cc(Cl)c2cccnc12 [Clioquinol]	44.53 ± 0.32
COc1cc(C)nc(-n2nc(C)cc2OC)n1 [Epirizole]	-0.885 ± 4.3
CCn1cc(C(=O)O)c(=O)c2cc(F)c(N3CCNCC3)nc21 [Enoxacin]	25.2 ± 4
COC(=O)N/N=C/c1c[n+]([O-])c2ccccc2[n+]1[O-] [Carbadox]	11 ± 1.9
CC1COc2c(N3CCN(C)CC3)c(F)cc3c(=O)c(C(=O)O)cn1c23 (stereo not given) [Ofloxacin]	97.47 ± 0.25
C/C(=C\C(=O)OCCCCCCCCC(=O)O)C[C@@H]1OC[C@H](C[C@@H]2O[C@H]2[C@@H](C)[C@H](C)O)[C@@H](O)[C@H]1O [Mupirocin]	6.42 ± 0.11
C=CC1=C(C(=O)O)N2C(=O)[C@@H](NC(=O)/C(=N\OCC(=O)O)c3csc(N)n3)[C@H]2SC1 [Cefixime]	44.3 ± 4.2
NCC[C@H](O)C(=O)N[C@@H]1C[C@H](N)[C@@H](O[C@H]2O[C@H](CN)[C@@H](O)[C@H](O)[C@H]2O)[C@H](O)[C@H]1O[C@H]1O[C@H](CO)[C@@H](O)[C@H](N)[C@H]1O [Amikacin hydrate]	39.8 ± 0.7
CC1CCc2cc(F)cc3c(=O)c(C(=O)O)cn1c23 (stereo not given) [Flumequine]	65.7 ± 2.7
C[C@@H]1CN(c2c(F)c(N)c3c(=O)c(C(=O)O)cn(C4CC4)c3c2F)C[C@H](C)N1 [Sparfloxacin]	99.04 ± 0.49
CCCCCCCCNC(C)C(O)c1ccc(SC(C)C)cc1 (stereo not given) [Suloctidil]	-1.21 ± 1.4
O=C1NCN(c2ccccc2)C12CCN(CCCC(c1ccc(F)cc1)c1ccc(F)cc1)CC2 [Fluspirilen]	-1.04 ± 3.2
CCCCC(CC)CNC(=N)NC(=N)NCCCCCCNC(=N)NC(=N)NCC(CC)CCCC (stereo not given) [Alexidine dihydrochloride]	99.76 ± 0.25

System: Klebsiella pneumoniae NCTC-13439
Experiment: as above
Settings: antibiotic (0.125x MIC): none (0.1% DMSO); 7 µM

Compound	percent growth inhibition of drug alone [%]
CCN1CCN(c2cc3c(cc2F)c(=O)c(C(=O)O)cn3C2CC2)CC1 [Enrofloxacin]	3.46 ± 4.9
NC1CCN(c2c(F)cc3c(=O)c(C(=O)O)cn(C4CC4)c3c2Cl)C1 (stereo not given) [Clinafloxacin]	13.5 ± 8.8
Cc1c(F)c(N2CCNC(C)C2)cc2c1c(=O)c(C(=O)O)cn2C1CC1 (stereo not given) [Grepafloxacin]	13 ± 6.5
COc1c(N2CCNC(C)C2)c(F)cc2c(=O)c(C(=O)O)cn(C3CC3)c12 (stereo not given) [Gatifloxacin]	12.5 ± 5.8
C#C[C@]1(OC(C)=O)CC[C@H]2[C@@H]3CCC4=CC(=NO)CC[C@@H]4[C@H]3CC[C@@]21CC (mixture of isomers) [Norgestimate]	-4.1 ± 1.3
NC(=O)N/N=C/c1ccc([N+](=O)[O-])o1 [Nitrofural]	-7.28 ± 2
COc1ccc(OC)c(C(O)CNC(=O)CN)c1 (stereo not given) [Midodrine hydrochloride]	-12.1 ± 4.3
Cc1nc2n(c(=O)c1CCN1CCC(c3noc4cc(F)ccc34)CC1)CCCC2 [Risperidone]	-5.2 ± 14
C[C@H](N)[C@H](O)c1cccc(O)c1 [Metaraminol bitartrate]	-7.73 ± 11
N=C(NCCCCCCNC(=N)NC(=N)Nc1ccc(Cl)cc1)NC(=N)Nc1ccc(Cl)cc1 [Chlorhexidine]	2.54 ± 9.5
COc1c(N2C[C@@H]3CCCN[C@@H]3C2)c(F)cc2c(=O)c(C(=O)O)cn(C3CC3)c12 [Moxifloxacin]	12.5 ± 0.24
O=C(OCC(O)CO)c1ccccc1Nc1ccnc2cc(Cl)ccc12 (stereo not given) [Glafenine hydrochloride]	-9.8 ± 14
NC1CCN(c2nc3c(cc2F)c(=O)c(C(=O)O)cn3-c2ccc(F)cc2F)C1 (stereo not given) [Tosufloxacin hydrochloride]	56.5 ± 19
